Test results published in PubChem BioAssay AID602247 (The Scripps Research Institute Molecular Screening Center, 2012).
The whole screen tested about 360,000 compounds, of which about 80 (0.02%) were called active.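 How the source made its calls: active means activation above the run cutoff, the mean activation of all test compounds plus 3 SD (cut at about 40% in these data); inactive means the rest.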 The full list was thinned out, with actives kept by preference.

assay: ATP EC20 calcium response enhancers, parental CHO-K1 – cell-based, Fluo-8 calcium fluorescence, full deck, 1536-well, counter-screen for M1 PAM project, primary screen (AID 602247); conditions: parental CHO-K1, ATP EC20, Fluo-8 calcium fluorescence; at 3 µM; hits give high values; 0% at ATP EC20, 100% at ATP max;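 further: peak over basal fluorescence ratio in a 140 s read after ATP addition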

Row | Compound | activation
1 | Cc1ccc(NC(=O)CN(C)C(=O)c2ccc(Br)o2)cc1 | -2.97% (inactive)
2 | CC1(C)O[C@@H]2[C@H](O1)[C@@H](CO)O[C@H]2n1c(N2CCCCC2)nc2c(N)ncnc21 | 11.6% (inactive)
3 | CC(=O)O[C@H]1CC[C@@]2(C)[C@@H](CC[C@@H]3[C@@H]2CC[C@]2(C)[C@@H](C(C)(C)O)C[C@@H]32)C1 | 4% (inactive)
4 | Cc1ccc(NC(=S)Nc2ncccc2C)c(C)c1 | 14.7% (inactive)
5 | Cc1cc(C)n(-c2nnc(C)n2NC(=O)c2cccc(Cl)c2)n1 | 9.43% (inactive)
6 | COc1ccc(O)c(C=Nc2cc(C)on2)c1 | 1.78% (inactive)
7 | O=C(OC1CCOC1=O)c1ccc(-c2nc3ccccc3s2)s1 (stereo not drawn) | 10.6% (inactive)
8 | COc1cccc(CN2CCC(C(=O)NC(c3ccc4c(c3)OCO4)c3ccccn3)CC2)c1 (stereo not drawn) | 12.4% (inactive)
9 | O=c1cc(CN2CCN(S(=O)(=O)/C=C/c3ccccc3)CC2)c2ccc(O)cc2o1 | -3.7% (inactive)
10 | NC1=NC2(CCCCC2)N(c2ccc(F)cc2F)C(N)=N1 | -9.48% (inactive)
11 | CC(C)n1ncc2c(C(=O)NCc3ccccc3CN(C)C)cc(C3CC3)nc21 | -12.7% (inactive)
12 | CC(=O)Nc1ccc(NC(=O)C2CCCN2S(=O)(=O)c2cccc(C(F)(F)F)c2)cc1 (stereo not drawn) | -6.05% (inactive)
13 | COC(=O)c1ccccc1NC(=O)C1(S(=O)(=O)c2ccc(Cl)cc2)CC1 | -15% (inactive)
14 | CC(NC(=O)CN(C)S(=O)(=O)c1ccc(F)cc1)C1CC2CCC1C2 (stereo not drawn) | 9.24% (inactive)
15 | COc1ccc(NC(=O)NN2CCN(C)CC2)c(OC)c1 | 15.7% (inactive)
16 | S=C(Nc1ccc2c(c1)OCO2)N1CCCC1 | 12.1% (inactive)
17 | Cc1ccc(CC(=O)Nc2cccc(C#N)c2)cc1 | 18.7% (inactive)
18 | COc1ccc(OC)c(C(=O)NC(CC(N)=O)c2ccc(N3CCC(N4CCCCC4)CC3)c([N+](=O)[O-])c2)c1 (stereo not drawn) | 26.1% (inactive)
19 | O=C(Nc1cccnc1)c1cc2cc(Br)ccc2oc1=O | -7.52% (inactive)
20 | CSc1ccc(S(=O)(=O)NCC(=O)OCC(=O)NC2(C#N)CCCCC2)cc1[N+](=O)[O-] | -4.9% (inactive)

Row | Compound | activation
21 | Cc1ccc(NS(=O)(=O)c2c(C)[nH]c(=O)[nH]c2=O)cc1C | 7.33% (inactive)
22 | COc1cccc(CNCc2ccc3c(c2)OCO3)c1 | 18.7% (inactive)
23 | COc1ccc(NC(=O)CNc2cc(S(=O)(=O)N3CCOCC3)ccc2N2CCOCC2)c(OC)c1 | 9.94% (inactive)
24 | COc1ccc(CCN2CC(C(=O)OCC(=O)NCc3ccccc3Cl)CC2=O)cc1OC (stereo not drawn) | -3.82% (inactive)
25 | Nc1nc(SCC(=O)Nc2ccc(Cl)cc2C(F)(F)F)n[nH]1 | 5.7% (inactive)
26 | COC(=O)c1cccc(N(C(=O)CNC(=O)c2cccs2)C(C(=O)NCC2CCCO2)c2ccc(OC)c(OC)c2)c1 (stereo not drawn) | 6.05% (inactive)
27 | O=C(OCC(=O)N1CCN(C(=O)c2ccco2)CC1)c1ccccc1Cc1ccccc1 | 8.99% (inactive)
28 | O=C(CN1C(=O)NC2(CCCC2)C1=O)Nc1cc(C(F)(F)F)ccc1N1CCOCC1 | -14.5% (inactive)
29 | COCCNC(=O)C1CCN(C(=O)C2CC(=O)N(c3ccc(C)cc3)C2)CC1 (stereo not drawn) | 7.97% (inactive)
30 | COc1cc(CCC(=O)N2CCN(c3ccccc3Cl)CC2)cc(OC)c1OC | 15.8% (inactive)
31 | CC(NC(=O)COc1cccnc1[N+](=O)[O-])c1ccc(Cl)cc1Cl (stereo not drawn) | -1.02% (inactive)
32 | O=c1[nH]c(CCl)nc2cc(-c3ccc(Cl)cc3)sc12 | 13% (inactive)
33 | CCCC(C(=O)NC1CCCC1)N(C(=O)Cn1nnc(-c2ccc(C)o2)n1)c1cccc(O)c1 (stereo not drawn) | 13.1% (inactive)
34 | CCOC(=O)C1CCN(CCC(=O)Nc2cccc(C)c2)CC1 | -4.96% (inactive)
35 | CCC1CCCCN1C(=S)Nc1ccc(SC(F)F)cc1 (stereo not drawn) | 3.06% (inactive)
36 | CCOC(=O)c1sc(N)c(C#N)c1COC(=O)C1=COCCO1 | -16.5% (inactive)
37 | CCOc1ccc(C(=O)Nc2ccc(S(=O)(=O)NCC3CCCO3)cc2)cc1OCC (stereo not drawn) | -16.7% (inactive)
38 | O=S(=O)(NC1CCCCC1N1CCN(c2ccccc2F)CC1)c1ccccc1 (stereo not drawn) | 19.1% (inactive)
39 | Cc1ccc([C@H]2N[C@]3(CCCN(Cc4ccccc4)C3=O)[C@H]3C(=O)N(Cc4ccccc4)C(=O)[C@@H]23)cc1 | 1.9% (inactive)
40 | CC(C)NC(=O)c1ccccc1S(=O)c1ccccc1C#N (stereo not drawn) | 0.52% (inactive)

Row | Compound | activation
41 | CCOP(=O)(OCC)C(Cc1ccccc1)N=C(c1ccccc1)c1ccccc1 (stereo not drawn) | 19.7% (inactive)
42 | OCC(O)C1OCOC(C(O)CO)C1O (stereo not drawn) | -2.45% (inactive)
43 | CCOc1cc2c(Cl)ncnc2c(OCC)c1OCC | -10.2% (inactive)
44 | Cc1ccc(C2NC(=S)NC3=C2N2CCC3CC2)cc1 (stereo not drawn) | 12.6% (inactive)
45 | CN(C)/C=C(\C#N)C(=O)c1cccnc1Oc1ccc(F)cc1F | 13.9% (inactive)
46 | COc1ccc(-c2ccc(C(=O)NC(C)C)c3occc23)c(C)c1 | 11% (inactive)
47 | O=C1CC(C(F)(F)C(F)(F)C(F)(F)C(F)(F)F)=Nc2ccccc2N1 | 17.5% (inactive)
48 | CCn1c(SCC(=O)Nc2ccc(OC)c(OC)c2)nnc1-c1c[nH]c2ccccc12 | 22.7% (inactive)
49 | Cc1ccc(OC(=O)c2cncc(Br)c2)c(C)c1 | -0.46% (inactive)
50 | COc1cc(CNc2ncn[nH]2)ccc1OCc1ccccc1C | -0.62% (inactive)
51 | CN(C)CCCOc1ccc(-c2ccc3nccn3c2)cn1 | 15.7% (inactive)
52 | Cc1nc(C(F)(F)F)ccc1C(=O)N1CCC1(C)C(=O)NS(=O)(=O)c1ccccc1Cl (stereo not drawn) | 11.4% (inactive)
53 | Cc1cc(C(=O)CC#N)c(C)n1CC(F)(F)F | 13.3% (inactive)
54 | CC(=O)Nc1ccc(NC(=O)CSCc2cnn(-c3ccccc3)c2-n2cccc2)cc1 | 1.5% (inactive)
55 | Cc1cc(C)c(S(=O)(=O)N(C)CC(=O)NCC2CCCO2)c(C)c1 (stereo not drawn) | -22.7% (inactive)
56 | CC(C)C[C@@H]1COc2cc(N3CCC[C@@H]3CO)ccc2S(=O)(=O)N1 | 4.5% (inactive)
57 | CC1CCCN(C(C(=O)Nc2ccc(C(C)C)cc2)c2ccc3c(c2)OCO3)C1 (stereo not drawn) | 10.5% (inactive)
58 | CCOc1cc(NC(=O)CCl)c(OCC)cc1NC(C)=O | 10.9% (inactive)
